# Among all 310,000 compounds or so, about 14,000 (4.5%) showed an effect of 50% or more. Effects have a minus sign here. What follows is part of a selection rich in strong results, with near analogues and random picks from the rest.
# Biological target: human ether-à-go-go-related gene (hERG) potassium channel (human, UniProt Q12809)
# Assay: primary screen, population patch clamp on CHO cells stably expressing hERG; higher = less effect of the substance
# 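Also: peak tail current of the secondary pulse compared with the same well before compound.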
# Chain of human ether-à-go-go-related gene (hERG) potassium channel (Q12809 whole entry, looked up): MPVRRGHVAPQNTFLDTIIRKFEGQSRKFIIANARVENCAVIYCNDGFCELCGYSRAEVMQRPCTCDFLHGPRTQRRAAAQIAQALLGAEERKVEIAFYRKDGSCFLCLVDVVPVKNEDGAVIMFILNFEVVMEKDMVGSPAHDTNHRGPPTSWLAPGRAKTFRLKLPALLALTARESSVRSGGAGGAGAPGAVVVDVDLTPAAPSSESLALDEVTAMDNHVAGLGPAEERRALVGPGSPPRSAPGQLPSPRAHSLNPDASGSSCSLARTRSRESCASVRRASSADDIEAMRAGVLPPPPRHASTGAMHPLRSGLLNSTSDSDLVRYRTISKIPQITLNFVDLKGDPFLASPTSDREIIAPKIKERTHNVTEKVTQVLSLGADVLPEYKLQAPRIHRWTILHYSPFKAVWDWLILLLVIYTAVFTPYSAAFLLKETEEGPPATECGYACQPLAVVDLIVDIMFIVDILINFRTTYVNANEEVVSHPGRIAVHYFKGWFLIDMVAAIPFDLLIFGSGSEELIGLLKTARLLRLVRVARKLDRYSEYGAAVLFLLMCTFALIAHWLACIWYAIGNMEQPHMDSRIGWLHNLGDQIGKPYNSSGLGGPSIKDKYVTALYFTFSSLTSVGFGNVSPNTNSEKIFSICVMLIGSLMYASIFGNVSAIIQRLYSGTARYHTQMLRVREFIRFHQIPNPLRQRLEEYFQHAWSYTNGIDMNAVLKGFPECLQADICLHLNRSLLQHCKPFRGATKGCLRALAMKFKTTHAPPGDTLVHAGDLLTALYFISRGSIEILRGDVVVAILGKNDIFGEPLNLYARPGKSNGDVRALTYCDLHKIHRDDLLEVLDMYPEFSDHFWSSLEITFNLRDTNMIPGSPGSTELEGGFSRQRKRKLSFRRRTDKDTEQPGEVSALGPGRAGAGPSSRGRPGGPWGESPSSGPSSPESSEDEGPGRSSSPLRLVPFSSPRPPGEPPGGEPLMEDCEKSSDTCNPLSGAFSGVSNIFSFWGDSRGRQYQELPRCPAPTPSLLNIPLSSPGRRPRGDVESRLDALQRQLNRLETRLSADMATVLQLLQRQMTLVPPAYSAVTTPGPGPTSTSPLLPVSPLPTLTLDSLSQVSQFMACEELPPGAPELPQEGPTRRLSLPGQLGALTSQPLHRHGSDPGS
row,Compound,"hERG current change (%, negative = inhibition) at 10uM [%]"
1,CC1CCC(C(C)C)C(OC(=O)Cn2nnc3c(cnn3-c3ccccc3)c2=O)C1 (centres unmarked),3.74
2,Fc1ccccc1N1CCN(CC2CCCCC2)CC1,-1.99
3,O=C(NCCc1ccccc1)C1CCN(S(=O)(=O)c2ccc(-c3nn[nH]n3)cc2)CC1,-18.7
4,COc1ccc(OC)c(NC(=O)Cn2c(CCC(=O)O)ccc2-c2ccc(C)cc2)c1,-7.22
5,CC(Sc1ccc(Cl)cc1)C(=O)Nc1ccc(S(=O)(=O)N2CCOCC2)cc1 (centres unmarked),-22.7
6,CC(=O)c1cccc(CN2CCC(n3nccc3NC(=O)CCCc3ccccc3)CC2)c1,-37.8
7,Cc1onc(-c2ccccc2Cl)c1C(=O)Nc1ccc(-c2cn3cccnc3n2)cc1,26
8,Cc1oc(-c2cccs2)nc1CN1CCN(CC(C)C)C(CCO)C1 (centres unmarked),5.96
9,CC1(C)C[C@H](O)[C@]2(CO)CC[C@]3(C)C(=CCC4[C@@]5(C)CC[C@H](O)C(C)(C)C5CC[C@]43C)[C@@H]2C1 (some centres unmarked),-13.9
10,CN(c1ccccc1)S(=O)(=O)c1cccc(NC(=O)COC(=O)C2CCCCC2)c1,13.7
11,O=C(Nc1ccc2ccccc2c1)c1ccc(NS(=O)(=O)c2ccc(Br)s2)cc1,12
12,CC(=O)N1CCc2cc(Br)cc(S(=O)(=O)NCCCN(C)Cc3ccccc3)c21,-38.3
13,CCOC(=O)C1(Cc2ccccc2C(F)(F)F)CCN(C(C)CCn2cccn2)CC1 (centres unmarked),-65.6
14,CCc1cc(C(=O)OC)c(NC(=O)CC2SC(N)=NC2=O)s1 (centres unmarked),-6.56
15,COc1c(Cl)cc(Cl)cc1C(=O)Nc1ccc(CN2CCCCC2)cc1,-65.1
16,CCCCCCCCN[C@H](C)[C@@H](O)c1ccc(SC(C)C)cc1,-67.4
17,COc1ccc(C2CC3(CC(C)(C)NC(SC)=N3)Oc3cc(O)cc(C)c32)cc1.I (centres unmarked),-74.3
18,CC(=O)Oc1ccc(/C(C)=N/N2CCN(Cc3ccc(C)cc3)CC2)cc1,-73.2
19,Brc1cc2c(cc1/C=N/Nc1nc(N3CCOCC3)nc(N3CCOCC3)n1)OCO2,-5
20,COc1ccc(-c2csc(NC(=O)Cc3ccccc3F)n2)cc1OC,2.29
21,CCOc1ccccc1N1CCN(Cc2cn[nH]c2-c2ccc(F)cc2)CC1,-72.3
22,CCCn1c2ccccc2c2cnn(CC(=O)NC3CCC(C)CC3)c(=O)c21 (centres unmarked),9.11

row,Compound,"hERG current change (%, negative = inhibition) at 10uM [%]"
1,C/C(=N\NC(=O)c1nnn(-c2nonc2N)c1-c1cccs1)c1ccc(C)cc1,-0.452
2,COc1cc(/C=N/Nc2nc(=O)[nH]nc2C)cc(OC)c1O,11.7
3,OCCNc1nc2nonc2nc1NCCO,11
4,CC(Oc1ccc2oc(-c3ccccc3)c(C(=O)O)c2c1)C(=O)O (centres unmarked),14.7
5,CCN(CC)S(=O)(=O)N1CCC(C(=O)NC2CCCc3ccccc32)CC1 (centres unmarked),-8
6,O=C(NCN1C(=O)C2C3C=CC(C3)C2C1=O)OC1CCCCC1 (centres unmarked),4.17
7,Cc1cc2c(cc1C)C(=O)NC(C)(C)C2,8.73
8,COc1cc(/C=C/C(=O)NC(C)C2CC3CCC2C3)cc(OC)c1OC (centres unmarked),10.6
9,Cc1ccccc1N1C(=O)CSC1=C(C#N)C#N,18.3
10,Nc1c(C(=O)CSc2nnc(Nc3ccc(F)cc3)s2)c(=O)[nH]c(=O)n1C1CC1,0.202
11,Cc1ccc(C(C)(C)NC(=O)C2CCC(=O)N(CC3CCCCC3)C2)cc1 (centres unmarked),3.82
12,O=C(c1c[nH]c2ccccc12)N1CCOCC1,8.48
13,CC(C)[C@H](NC(=O)c1ccccc1)C(=O)Nc1cccc(S(=O)(=O)N2CCOCC2)c1,-2.22
14,Cc1ccc(C)c(N2CCN(S(=O)(=O)c3ccc4c(c3)C(C)(C)C(=O)N4C)CC2)c1,3.88
15,Cc1ccc(-c2n[nH]c(=S)n2/N=C/c2ccc(C(=O)O)cc2)cc1,3.02
16,CCSC1=N/C(=C\c2cccc(F)c2)C(=O)S1,10.4
17,O=C(NCc1cccnc1)NC(=O)c1ccc(Cl)cc1,3.09
18,O=C(Nc1ccccc1)N1CCCN(Cc2ccccc2F)C1,-8.48
19,COCc1cc(CN2CCN(Cc3ccsc3)C(CCO)C2)ccc1OC (centres unmarked),-82.9
20,CCOCCCNCC(=O)Nc1ccc(OC(F)(F)F)cc1.Cl,-56.4
21,O=C(COC(=O)c1ccc(Cl)c(S(=O)(=O)NCc2ccccc2)c1)NCC1CCCO1 (centres unmarked),-53
22,CSc1nnc(-c2sc3cc(Cl)ccc3c2Cl)n1C,0.137

row,Compound,"hERG current change (%, negative = inhibition) at 10uM [%]"
1,Cc1ccc(-c2cc(C(F)(F)F)n3nc(C(=O)NCCCn4ccnc4)cc3n2)cc1C,-20.6
2,Cc1nc2nc(C)c(CCC(=O)Nc3ccc4c(c3)OCO4)c(C)n2n1,-18
3,O=C(CC1(O)C(=O)Nc2ccccc21)c1ccc2c(c1)OCO2 (centres unmarked),-3.95
4,CCN1CCN(c2oc(-c3ccco3)nc2C#N)CC1,-24.1
5,O=c1c2ccccc2nc2n1C(CSCc1ccc(Cl)cc1Cl)CS2 (centres unmarked),-21.8
6,COc1ccc2ncc(S(=O)(=O)c3ccccc3)c(N3CCN(c4ccccc4)CC3)c2c1,-8.4
7,CN(CC(=O)Nc1ccc(Cl)c(S(=O)(=O)N2CCOCC2)c1)C(=O)c1cccs1,-44.2
8,CCc1cc(C(=O)OC)c(NC(=O)C2CC(=O)NN2Cc2ccccc2)s1 (centres unmarked),-29.7
9,O=C(CCn1nc(-c2ccc(Cl)cc2)ccc1=O)N1CCC2(CC1)OCCO2,-39.8
10,Cc1ccc(C(=O)N/C(=C\c2cccc([N+](=O)[O-])c2)C(=O)Nc2cccc(C(=O)O)c2)cc1,15.2
11,O=C(c1cc(COc2ccccc2)on1)N1CCCC(OCc2cccnc2)C1 (centres unmarked),-16.6
12,COc1ccccc1N1CCN(C(=O)CCNS(=O)(=O)c2ccc(Br)s2)CC1,-31.3
13,COC(=O)c1c(C(=O)OC)c(-c2ccc(F)cc2)n2c1CS(=O)C2 (centres unmarked),26.7
14,Cc1ccc(CSCC(Nc2ccc(C(=O)O)cc2[N+](=O)[O-])C(=O)O)cc1 (centres unmarked),6.66
15,CC(OC(=O)CCCC(=O)Nc1ccc(F)cc1)C(=O)c1ccccc1 (centres unmarked),-5.79
16,O=C1N(Cc2cccc(Cl)c2)C[C@@H]2C[C@@H](c3cccn3-c3nccs3)N3CCC[C@@]123,-68
17,CC(C)CN1CCC(CNC(=O)CCc2nnc(Cc3c[nH]c4ccccc34)o2)CC1,-1.27
18,O=C(NC1C2CC3CC(C2)CC1C3)c1ccc2c(c1)OCO2 (centres unmarked),-5.92
19,O=C(c1ccco1)N1CCN(c2nnc(-c3ccccc3)c3ccccc23)CC1,-75.8
20,Cc1ccnc(NC(=O)c2cccc(S(=O)(=O)N3CCCc4ccccc43)c2)c1,-1.95
21,Cl.c1ccc(CCNCc2cccnc2)cc1,-0.175
22,N/C(=N\OC(=O)c1cc(Br)ccc1Cl)c1ccccn1,13.1

row,Compound,"hERG current change (%, negative = inhibition) at 10uM [%]"
1,O=C(CCS(=O)(=O)c1ccc(F)cc1)Nc1nc(-c2ccccn2)cs1,-12.6
2,C/C(=N/NS(=O)(=O)c1cccc([N+](=O)[O-])c1)c1c[nH]c2ccccc12,13
3,CCOC(=O)C1CCCN(c2c(C(=O)c3ccccc3)cnc3ccccc23)C1 (centres unmarked),-26.5
4,CCCCN(C)C1CCN(C(=S)Nc2cccc(OC)c2)CC1,-19.9
5,O=c1c2ccccc2nc(SCc2nnc(-c3ccccc3Br)o2)n1-c1ccccc1,-1.38
6,COc1ccc(CC(C)NCCc2ccc(OC)c(OC)c2)cc1 (centres unmarked),-60.3
7,CCN(CC)Cc1c(O)ccc2c([N+](=O)[O-])c(C)n(-c3ccc(OC)cc3)c12,-24.9
8,Br.c1ccc(-c2cc3n(c2)CCc2ccccc2-3)cc1,4.17
9,Cc1oc(-c2cccs2)nc1CN1CCC(CO)(CCOc2ccccc2)CC1,-67
10,CC(C)(C)n1cnc2cc(NCc3cccs3)ccc21,-28.2
11,Cc1nnc(SCC(=O)NCc2ccco2)n1-c1ccccc1,26.1
12,Cc1ccc(NC(=O)c2cc([N+](=O)[O-])ccc2Cl)c(O)c1,-4.12
13,Cc1ccc(C(=O)NC2CCN(C(=O)Nc3ccc(F)cc3)CC2)cc1,1.24
14,Fc1ccccc1NC(=S)N1CCN(C/C=C/c2ccccc2)CC1,-23.4
15,CC(CN1CCCCC1)OC(=O)C(C)(c1ccccc1)c1ccccc1.Cl (centres unmarked),-52.3
16,CCn1c(=O)n(CCc2ccccc2)c(=O)c2c3c(sc21)CCCC3,1.05
17,CC(NC(=O)C1CCN(C(=O)c2ccc(F)cc2)CC1)c1ccc(-n2ccnc2)cc1 (centres unmarked),-64.7
18,CN(C)CCNC(C(=O)Nc1cccc(S(=O)(=O)N2CCOCC2)c1)c1ccccc1 (centres unmarked),-70.3
19,COc1cccc(C(=O)NCCCn2ccnc2)c1,7.29
20,CCN(CC)C(=O)CCc1nnc(CCc2c[nH]c3ccccc23)o1,6.93

# Source: article PMC4336329 (PLoS ONE, 2015)
